The nature of the experiment: time-course viability loss in HT-29 cells – cell-based, CellTiter-Glo, multiple timepoints, dry powder, HRas target identification project, dose response (AID 720598).

Entries with a potency or affinity are not part of this list. Active and inactive are the calls of the source.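 The calls were made as follows: active = viability drop at all three exposure times, fitted half-maximal dose at most twice the top valid dose; inconclusive = exposure times disagree in their calls; inactive = inactive at every exposure time.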

`CCC(=O)N(c1ccc(OC)c(Cl)c1)C(C(=O)NCCc1ccccc1)c1cccs1` (configuration not stated): the outcome was inactive. Take `Cc1onc(C(=O)N2CCN(C(c3ccncc3)c3ccncc3)CC2)c1[N+](=O)[O-]`: the result was inactive.

For the origin of these results see PubChem BioAssay AID720598 (Broad Institute, 2013).
